Legend:
Assay in all cases: log2 ratio of Biotin-Ahx-Ub-VS probe labelling (fragment/DMSO); higher = less target engagement (more negative = stronger competition), active = hit call of the paper (q ≤ 0.05, log2 ratio ≤ -1)
Settings in all cases: compound concentration: 200 uM; treatment time: 3 h
[1] = target: T1, OTUD6B (UniProt Q8N6M0)
T1 sequence (whole entry): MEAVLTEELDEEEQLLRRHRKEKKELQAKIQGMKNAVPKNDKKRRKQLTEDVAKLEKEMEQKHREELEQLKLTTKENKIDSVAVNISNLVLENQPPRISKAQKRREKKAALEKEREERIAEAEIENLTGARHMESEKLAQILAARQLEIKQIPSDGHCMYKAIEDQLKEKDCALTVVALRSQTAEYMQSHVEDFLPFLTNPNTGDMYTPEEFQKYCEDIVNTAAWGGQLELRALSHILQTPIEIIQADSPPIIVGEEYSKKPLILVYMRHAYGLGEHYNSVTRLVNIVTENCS
Procedure, shortened: (§1)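 Fragment (200 µM) or vehicle was incubated for 3 h with triplicate HEK293T lysate samples of 495 µg, which were then treated with Biotin-Ahx-Ub-VS at 0.5 µM final for 1 h. Labelled DUBs were enriched on NeutrAvidin, digested with LysC and trypsin, and analysed by diaPASEF LC-MS/MS. Values are average log2 fragment/vehicle ratios from an unpaired t-test on global-median-normalised Spectronaut label-free quantities, using proteins with ≥2 unique peptides.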

[2] = target: T2, OTUD7B (UniProt Q6GQQ9)
T2 sequence (whole entry): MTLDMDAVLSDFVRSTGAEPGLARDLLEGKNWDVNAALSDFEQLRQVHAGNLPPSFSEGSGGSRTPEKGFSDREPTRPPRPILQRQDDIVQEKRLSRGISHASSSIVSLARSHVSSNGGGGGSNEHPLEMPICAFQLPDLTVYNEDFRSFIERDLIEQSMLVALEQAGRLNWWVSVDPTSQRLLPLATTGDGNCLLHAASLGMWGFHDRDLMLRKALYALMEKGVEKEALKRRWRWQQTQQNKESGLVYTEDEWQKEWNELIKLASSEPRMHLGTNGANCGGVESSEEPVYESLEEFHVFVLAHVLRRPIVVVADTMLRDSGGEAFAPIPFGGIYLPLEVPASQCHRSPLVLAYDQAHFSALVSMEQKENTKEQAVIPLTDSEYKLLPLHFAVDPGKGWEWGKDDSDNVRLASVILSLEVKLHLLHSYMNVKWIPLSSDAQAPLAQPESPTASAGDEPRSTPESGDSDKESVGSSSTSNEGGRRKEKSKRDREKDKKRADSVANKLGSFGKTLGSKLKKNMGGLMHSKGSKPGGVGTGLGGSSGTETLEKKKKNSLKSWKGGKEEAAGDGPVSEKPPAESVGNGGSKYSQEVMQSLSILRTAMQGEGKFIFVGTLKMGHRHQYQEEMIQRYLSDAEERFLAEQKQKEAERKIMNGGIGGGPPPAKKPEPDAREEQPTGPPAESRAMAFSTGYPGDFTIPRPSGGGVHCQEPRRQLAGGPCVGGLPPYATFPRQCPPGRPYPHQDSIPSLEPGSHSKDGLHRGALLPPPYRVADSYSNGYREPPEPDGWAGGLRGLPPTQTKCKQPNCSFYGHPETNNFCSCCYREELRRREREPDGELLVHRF
Procedure, shortened: as §1

[3] = target: PRPF8 (UniProt Q6P2Q9)
Procedure, shortened: as §1

[4] = target: T3, PSMD7 (UniProt P51665)
T3 sequence (whole entry): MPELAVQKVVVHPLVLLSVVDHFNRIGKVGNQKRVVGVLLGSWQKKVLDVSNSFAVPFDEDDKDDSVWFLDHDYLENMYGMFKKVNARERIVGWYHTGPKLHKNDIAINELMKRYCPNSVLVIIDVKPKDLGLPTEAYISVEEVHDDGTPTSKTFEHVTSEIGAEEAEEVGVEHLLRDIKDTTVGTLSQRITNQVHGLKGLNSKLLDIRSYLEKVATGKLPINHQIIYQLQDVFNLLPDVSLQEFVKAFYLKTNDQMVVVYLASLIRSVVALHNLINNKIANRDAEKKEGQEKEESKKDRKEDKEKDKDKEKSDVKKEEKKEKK
Procedure, shortened: as §1

[5] = target: UCHL1 (UniProt P09936)
Procedure, shortened: as §1

[6] = target: T4, UCHL3 (UniProt P15374)
T4 sequence (whole entry): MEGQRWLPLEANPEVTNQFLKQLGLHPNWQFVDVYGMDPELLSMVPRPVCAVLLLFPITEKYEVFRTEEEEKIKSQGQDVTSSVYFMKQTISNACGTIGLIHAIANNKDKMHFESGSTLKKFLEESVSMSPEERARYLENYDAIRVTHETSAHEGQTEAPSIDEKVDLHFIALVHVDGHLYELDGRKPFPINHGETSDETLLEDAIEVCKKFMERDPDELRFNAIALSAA
Procedure, shortened: as §1

[7] = target: T5, UCHL5 (UniProt Q9Y5K5)
T5 sequence (whole entry): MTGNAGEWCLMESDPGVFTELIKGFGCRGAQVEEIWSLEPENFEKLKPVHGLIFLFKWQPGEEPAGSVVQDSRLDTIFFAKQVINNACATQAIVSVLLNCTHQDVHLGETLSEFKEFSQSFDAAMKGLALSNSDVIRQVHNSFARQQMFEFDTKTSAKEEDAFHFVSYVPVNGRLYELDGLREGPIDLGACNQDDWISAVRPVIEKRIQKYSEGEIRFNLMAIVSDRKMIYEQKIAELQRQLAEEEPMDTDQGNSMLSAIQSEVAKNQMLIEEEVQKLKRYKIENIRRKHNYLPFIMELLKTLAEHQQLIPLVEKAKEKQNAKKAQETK
Procedure, shortened: as §1

[8] = target: USP10 (UniProt Q14694)
Procedure, shortened: as §1

[9] = target: T6, USP15 (UniProt Q9Y4E8)
T6 sequence (whole entry): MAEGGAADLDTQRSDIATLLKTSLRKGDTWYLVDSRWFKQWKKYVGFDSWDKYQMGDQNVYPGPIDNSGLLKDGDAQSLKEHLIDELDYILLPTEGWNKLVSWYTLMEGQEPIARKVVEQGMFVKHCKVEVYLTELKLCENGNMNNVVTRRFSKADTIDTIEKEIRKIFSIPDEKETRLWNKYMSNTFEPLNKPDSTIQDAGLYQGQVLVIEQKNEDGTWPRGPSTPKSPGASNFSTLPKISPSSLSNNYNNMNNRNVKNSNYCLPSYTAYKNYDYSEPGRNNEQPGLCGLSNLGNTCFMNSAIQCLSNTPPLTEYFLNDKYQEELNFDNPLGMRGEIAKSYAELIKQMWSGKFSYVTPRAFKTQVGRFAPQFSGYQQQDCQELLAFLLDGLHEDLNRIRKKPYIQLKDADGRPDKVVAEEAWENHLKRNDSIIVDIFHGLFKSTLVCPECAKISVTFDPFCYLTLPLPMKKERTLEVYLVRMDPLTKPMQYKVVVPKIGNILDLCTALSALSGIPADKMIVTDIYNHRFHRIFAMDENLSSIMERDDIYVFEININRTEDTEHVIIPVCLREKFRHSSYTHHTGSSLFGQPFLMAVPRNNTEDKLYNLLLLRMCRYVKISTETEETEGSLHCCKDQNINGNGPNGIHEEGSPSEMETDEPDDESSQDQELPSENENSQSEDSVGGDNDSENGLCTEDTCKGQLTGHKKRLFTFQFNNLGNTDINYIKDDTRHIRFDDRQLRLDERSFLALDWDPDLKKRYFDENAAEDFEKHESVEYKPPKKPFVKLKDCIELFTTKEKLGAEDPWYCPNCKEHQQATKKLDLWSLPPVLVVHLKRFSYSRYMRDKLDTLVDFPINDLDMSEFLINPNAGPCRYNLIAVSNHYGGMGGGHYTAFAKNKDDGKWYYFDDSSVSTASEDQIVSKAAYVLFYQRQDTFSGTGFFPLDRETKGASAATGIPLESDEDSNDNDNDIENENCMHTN
Procedure, shortened: as §1

[10] = target: USP16 (UniProt Q9Y5T5)
Procedure, shortened: as §1

Measured: log2 ratio of Biotin-Ahx-Ub-VS probe labelling

Sequence of USP10 (Q14694 whole entry): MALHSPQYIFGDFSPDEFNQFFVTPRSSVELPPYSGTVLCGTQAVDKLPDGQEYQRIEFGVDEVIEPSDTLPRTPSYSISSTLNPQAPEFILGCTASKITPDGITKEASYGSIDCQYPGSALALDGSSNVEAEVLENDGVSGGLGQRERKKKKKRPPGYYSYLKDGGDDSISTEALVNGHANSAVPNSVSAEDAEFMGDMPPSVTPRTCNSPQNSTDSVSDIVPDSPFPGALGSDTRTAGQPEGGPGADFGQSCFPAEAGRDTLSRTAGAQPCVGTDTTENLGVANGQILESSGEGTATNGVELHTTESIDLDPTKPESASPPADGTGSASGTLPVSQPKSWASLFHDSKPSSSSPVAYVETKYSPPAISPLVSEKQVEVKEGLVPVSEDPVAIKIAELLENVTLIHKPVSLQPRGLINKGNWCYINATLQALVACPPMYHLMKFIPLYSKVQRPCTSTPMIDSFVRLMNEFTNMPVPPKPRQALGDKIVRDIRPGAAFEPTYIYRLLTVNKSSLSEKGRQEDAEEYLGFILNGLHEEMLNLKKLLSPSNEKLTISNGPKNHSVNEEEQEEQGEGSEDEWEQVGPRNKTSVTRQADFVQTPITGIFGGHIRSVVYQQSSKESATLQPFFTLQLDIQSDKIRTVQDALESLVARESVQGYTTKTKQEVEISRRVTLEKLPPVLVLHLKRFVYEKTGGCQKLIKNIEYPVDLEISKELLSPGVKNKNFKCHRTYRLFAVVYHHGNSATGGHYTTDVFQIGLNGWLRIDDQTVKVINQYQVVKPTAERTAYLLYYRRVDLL
Sequence of USP16 (Q9Y5T5 whole entry, looked up): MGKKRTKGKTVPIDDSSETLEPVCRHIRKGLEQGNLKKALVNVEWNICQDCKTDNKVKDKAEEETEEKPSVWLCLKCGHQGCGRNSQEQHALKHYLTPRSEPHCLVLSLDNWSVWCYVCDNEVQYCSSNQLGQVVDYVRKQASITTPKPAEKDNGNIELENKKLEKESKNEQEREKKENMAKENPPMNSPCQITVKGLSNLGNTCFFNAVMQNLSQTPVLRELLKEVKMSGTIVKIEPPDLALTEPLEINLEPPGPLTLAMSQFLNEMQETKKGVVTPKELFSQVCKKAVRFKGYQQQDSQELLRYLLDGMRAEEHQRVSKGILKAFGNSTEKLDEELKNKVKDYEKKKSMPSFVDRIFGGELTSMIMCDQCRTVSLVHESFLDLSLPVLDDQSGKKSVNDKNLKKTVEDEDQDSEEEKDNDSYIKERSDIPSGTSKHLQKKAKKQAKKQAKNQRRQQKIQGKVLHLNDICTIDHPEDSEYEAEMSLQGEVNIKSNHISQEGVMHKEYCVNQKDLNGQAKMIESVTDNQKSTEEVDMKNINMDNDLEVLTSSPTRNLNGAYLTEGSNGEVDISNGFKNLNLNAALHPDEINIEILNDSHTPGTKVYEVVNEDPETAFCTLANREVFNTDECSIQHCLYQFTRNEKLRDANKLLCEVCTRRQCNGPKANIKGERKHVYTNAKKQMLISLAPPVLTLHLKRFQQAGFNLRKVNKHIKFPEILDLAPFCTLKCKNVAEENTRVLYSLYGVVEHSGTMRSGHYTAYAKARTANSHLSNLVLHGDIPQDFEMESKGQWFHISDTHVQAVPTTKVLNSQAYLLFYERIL
Sequence of UCHL1 (P09936 whole entry, looked up): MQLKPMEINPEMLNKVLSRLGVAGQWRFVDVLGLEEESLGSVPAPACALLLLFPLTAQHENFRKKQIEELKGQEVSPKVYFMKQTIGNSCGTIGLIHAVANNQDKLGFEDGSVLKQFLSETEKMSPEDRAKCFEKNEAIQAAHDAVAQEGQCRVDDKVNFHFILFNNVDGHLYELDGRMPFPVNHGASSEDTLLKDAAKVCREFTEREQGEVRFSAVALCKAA

O=C(CCl)N1CCOC2(CCC2)C1
active: [2] -1.29 | [5] -1.53
inactive: [1] 0.01 | [3] -0.0922 | [4] -0.254 | [6] 0.273 | [7] -0.0117 | [8] 0.0764 | [9] 0.059 | [10] 0.246
